Results filed as inconclusive are left out. Calls of active or inactive are those of the source. How the source made its calls: active means hit-call score of the fitted dose curve at least 0.9, where 1 is the maximum; inconclusive means response in the unintended direction; inactive means score below 0.9.

Chain of Cytochrome P450 3A4 (Homo sapiens) (P08684 whole entry, looked up): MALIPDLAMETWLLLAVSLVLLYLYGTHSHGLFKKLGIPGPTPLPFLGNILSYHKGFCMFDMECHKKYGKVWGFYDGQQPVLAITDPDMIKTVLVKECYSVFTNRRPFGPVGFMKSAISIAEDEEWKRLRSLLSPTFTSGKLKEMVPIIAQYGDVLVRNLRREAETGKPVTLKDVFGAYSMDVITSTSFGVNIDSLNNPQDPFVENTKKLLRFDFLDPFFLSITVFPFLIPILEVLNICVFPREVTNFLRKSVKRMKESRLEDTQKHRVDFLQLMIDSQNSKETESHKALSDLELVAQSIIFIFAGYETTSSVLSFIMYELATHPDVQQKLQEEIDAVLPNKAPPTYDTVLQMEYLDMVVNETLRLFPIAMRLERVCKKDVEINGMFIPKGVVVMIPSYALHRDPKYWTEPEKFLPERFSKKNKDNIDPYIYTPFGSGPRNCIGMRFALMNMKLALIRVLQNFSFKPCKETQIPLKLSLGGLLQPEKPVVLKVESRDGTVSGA

Read-out in the experiment: Cytochrome P450 3A4 (Homo sapiens) (UniProt P08684)
Description: CLD_CYP3A4_48hr: CellzDirect (CLD) Gene Expression Assay for xenobiotic metabolism (CYP3A4) at 48 hours (AID 2283698). As to the method: CLD_48hr is a cell-based, multiplexed-readout assay that uses hepatocyte, a human liver primary cell, with measurements taken at 48 hours after chemical dosing in a 96-well plate.CLD_CYP3A4_48hr is one of 16 assay component(s) measured or calculated from the CLD_48hr assay. It is designed to make measurements of mRNA induction, a form of inducible reporter, as detected with chemiluminescence signals by Quantitative Nuclease Protection Assay (qNPA) technology.Data from the assay component CLD_CYP3A4_48hr was analyzed at the endpoint, CLD_CYP3A4_48hr, in the positive analysis fitting direction relative to DMSO as the negative control and baseline of activity. Using a type of inducible reporter, gain-of-signal activity can be used to understand changes in the reporter gene as they relate to the gene CYP3A4. Furthermore, this assay endpoint can be referred to as a primary readout. To generalize the intended target to other relatable targets, this assay endpoint is annotated to the cyp intended target family, where subfamily is xenobiotic metabolism.
Human hepatocyte cultures were treated daily for two consecutive days with fresh dosing solutions containing appropriate concentrations of the 320 ToxCast chemicals (chemical identities were blinded to CellzDirect and other ToxCast collaborators), vehicle control (0.2% DMSO), and positive control inducers as summarized in Table 1. Due to the large number of treatment groups and chemicals examined, the ToxCast chemicals were divided into two groups (spanning two independent cultures of hepatocytes from separate donor preparations (Hu778: ToxCast plates 1 and 2; Hu776: ToxCast plates 3 and 4). Each preparation of human hepatocyte cultures was treated with respective vehicle control, medium only control, set of six positive controls/reference chemicals for the five hepatic receptor pathways, and a subset of eight of the ToxCast chemicals (indoxacarb, pyrithiobac-sodium, norflurazon, cyhalofop-butyl, methomyl, thiram, acetochlor, and propiconazole). These replicate data, coupled with internal replicates designed within the blinded ToxCast chemical library, provided additional data to evaluate interindividual differences between hepatocyte preparations and their potential impact on chemical profiles.Cell morphology and integrity were evaluated using phase-contrast microscopy as an indicator of hepatocyte cell health (Tyson & Green, 1987). Cultures for each treatment group (i.e., media, vehicle [0.2% DMSO], positive control inducers [multiple concentrations], and the ToxCast chemicals [multiple concentrations]) were observed and cell morphology was assessed relative to vehicle control cultures at each harvest time point (0, 6, 24, or 48 h). […] Images were evaluated at the conclusion of the study to assess changes in cell integrity and account for the effects of chemical exposure on uncharacteristic changes in concentration-dependent gene expression profiles. The results from these determinations of apparent cytotoxicity were annotated (yes/no) alongside the corresponding qNPA data for reference.At the conclusion of each treatment period, hepatocyte cultures (96-well) were washed with 1 volume of HBSS, lysed by addition of 25 ul ArrayPlate lysis buffer (HTG, Tucson, AZ), and 70 ul/well of Denaturation Oil, denatured by incubation at 95C for 10 min, and frozen at approximately -70C until analysis by nuclease protection assay (qNPA) (Roberts et al., 2007). For qNPA analysis, cell lysates were thawed at 50C for approximately 30 min, qNPA probes were added, and samples were incubated at 95C for 10 min to begin the detection process by denaturing the target RNA, dissociating the duplexes and secondary structure hybridization. At the conclusion of the hybridization period, S1 nuclease reagent was added to each sample to digest all nonprotected nucleotides at 50C for 60-90 min. […]
Consider `CCOc1nc(C(Cl)(Cl)Cl)ns1`, for which the outcome was inactive. `CCOc1cc(C(C)(C)C)ccc1C1COC(c2c(F)cccc2F)=N1` (stereo not given): the AC50 (as a rule, the concentration giving half of the maximal activity seen) was 1.9 µM (active). For `OC(c1ccc(Cl)cc1)(c1ccc(Cl)cc1)C(Cl)(Cl)Cl`, the half-maximal activity concentration (AC50) was 11 µM (active). Regarding `CCNP(=S)(OC)O/C(C)=C/C(=O)OC(C)C` (stereo not given), the AC50 is 0.654 µM (active). In the case of `N#Cc1c[nH]cc1-c1cccc2c1OC(F)(F)O2`, the call was inactive. For the compound `CC(C)(C)C(=O)C(Oc1ccc(Cl)cc1)n1cncn1` (stereo not given), the AC50 was 1.5 µM (active). Regarding `CC(C)N1C(=O)N(c2ccccc2)CSC1=NC(C)(C)C`, the AC50 is 8.18 µM (active). With `CCCN(CC)CC1COC2(CCC(C(C)(C)C)CC2)O1` (stereo not given), the half-maximal activity concentration (AC50) is 2.82 µM (active). For `CCOP(=O)(OCC)Oc1nc(Cl)c(Cl)cc1Cl`, the compound was classed as inactive. With `COc1cc(Cl)c(OC)cc1Cl`, the compound was called inactive. For `CC(C)Nc1nc(Cl)nc(NC(C)C)n1`, the AC50 is 3.54 µM (active). Consider `COCc1cnc(C2=NC(C)(C(C)C)C(=O)N2)c(C(=O)O)c1` (stereo not given), for which the result was inactive. Turning to `CCCCC(O)(Cn1cncn1)c1ccc(Cl)cc1Cl` (stereo not given), the half-maximal activity concentration (AC50) was 1.89 µM (active). Consider `CCCCC(C#N)(Cn1cncn1)c1ccc(Cl)cc1` (stereo not given), for which the AC50 was 20 µM (active). Regarding `CNC(=O)Oc1cccc2ccccc12`, the compound was classed as inactive.

As for `CCN(CC)C(=O)C(C)Oc1cccc2ccccc12` (stereo not given), the half-maximal activity concentration (AC50) was 3.72 µM (active).

On to `CO/N=C(/C1=NOCCO1)c1ccccc1Oc1ncnc(Oc2ccccc2Cl)c1F`, for which the compound was classed as inactive.

Take `COc1cc(OC)nc(NC(=O)NS(=O)(=O)c2ncccc2OCC(F)(F)F)n1`: the AC50 is 20 µM (active). As to `CCSC(=O)N1CCCCCC1`, the AC50 was 3.97 µM (active). Take `CCC(C)n1c(=O)[nH]c(C)c(Br)c1=O` (stereo not given): the compound was called inactive.

Turning to `COC(=O)N(C(=O)N1CO[C@@]2(C(=O)OC)Cc3cc(Cl)ccc3C2=N1)c1ccc(OC(F)(F)F)cc1`, the AC50 is 5.15 µM (active). Consider `Clc1nc(Cl)nc(Nc2ccccc2Cl)n1`, for which the compound was called inactive.

As for `C=C(C)CN(CC)c1c([N+](=O)[O-])cc(C(F)(F)F)cc1[N+](=O)[O-]`, the AC50 is 3.97 µM (active). Turning to `CC1(C)C(C(=O)OC(C#N)c2cccc(Oc3ccccc3)c2)C1(C)C` (stereo not given), the AC50 is 20 µM (active). As for `CCNC(=O)NC(=O)C(C#N)=NOC`, the compound was called inactive. On to `COP(=S)(OC)SCn1nnc2ccccc2c1=O`, for which the AC50 is 12.8 µM (active). On the same count and under the same terms, the result for `CCCC(=NOCC)C1=C(O)CC(CC(C)SCC)CC1=O` (stereo not given) reads 20 µM (active); that for `Clc1cccc(C(Cl)(Cl)Cl)n1`, 3.02 µM (active); that for `N#Cc1c(Cl)cccc1Cl`, 4.83 µM (active). On the same count and under the same terms, the result for `N#CN=C1SCCN1Cc1ccc(Cl)nc1` reads 20 µM (active); that for `CCOC(=O)C(C)OC(=O)c1cc(Oc2ccc(C(F)(F)F)cc2Cl)ccc1[N+](=O)[O-]` (stereo not given), 5.01 µM (active).

As to `Cc1nc(N(C)C)nc(OC(=O)N(C)C)c1C`, the call was inactive. For `O=C(O)c1c(Cl)ccc2cc(Cl)cnc12`, the compound was called inactive. Take `CC(C)C1(C)N=C(c2ncccc2C(=O)O)NC1=O` (stereo not given): the outcome was inactive. Take `CCCCOCN(C(=O)CCl)c1c(CC)cccc1CC`: the concentration at half-maximal activity (AC50) is 3.57 µM (active). `COC(=O)NS(=O)(=O)c1ccc(N)cc1`: the outcome was inactive. For the compound `CC(C)NC(=O)N1CC(=O)N(c2cc(Cl)cc(Cl)c2)C1=O`, the AC50 was 13.5 µM (active).

Turning to `CSC(=O)c1c(C(F)F)nc(C(F)(F)F)c(C(=O)SC)c1CC(C)C`, the AC50 is 0.645 µM (active). Regarding `CN=C=S`, the result was inactive. For `CC1(C)CON(Cc2ccccc2Cl)C1=O`, the AC50 is 5.13 µM (active).

The values above are taken from PubChem BioAssay (EPA / NIEHS).
